# Experimental data: PubChem BioAssay (EPA / NIEHS)
# The source made the active and inactive calls. Rule for the calls: active = hit-call score of the fitted dose curve at least 0.9, where 1 is the maximum; inactive = score below 0.9.
# Read-out: matrix metalloproteinase-10 (MMP10), MMP10 (gene 4319)
# Experiment: LTEA_HepaRG_MMP10: Life Technologies and Expression Analysis (LTEA) Assay for matrix metalloproteinase-10 (MMP10) using HepaRG (AID 2283517)
# Settings: mRNA level, 48 h; actives raise or lower the signal
# Procedure: LTEA_HepaRG is a cell based, multiplexed-readout assay that uses HepaRG, a human liver cell line, with measurements taken at 48 hours after chemical dosing on a 96-well plate.LTEA_HepaRG_MMP10 is one of 102 assay component(s) measured in the LTEA HepaRG cell culture assay. It is a marker of Fibrosis.Data from the assay component LTEA_HepaRG_MMP10 was analyzed into 1 endpoint. This assay endpoint, LTEA_HepaRG_MMP10, was analyzed with bidirectional fitting relative to DMSO as the negative control and baseline of activity. Using a type of inducible reporter, measures of mRNA induction for gain or loss-of-signal activity can be used to understand regulation of transcription factor activity. To generalize the intended target to other relatable targets, this assay endpoint is annotated to the protease intended target family, where the subfamily is matrix metalloproteinase.
# A total of 1060 chemcials from the ToxCast library were tested in eight-point concentration-response experiments. Cell culture and cytotoxicity assays were conducted at Thermo Fisher Scientific's Custom Services facility (Madison, WI). A single lot of human HepaRG cells (Thermo Fisher Scientific, Frederick, MD) was used for the cell culture experiments. 96-well format collagen type I coated plates of human HepaRG cells were prepared using established methods. Briefly, cryopreserved HepaRG cells were thawed, plated at a density of approximately 100,000 cells/well in HepaRG Thaw, Plate, and General Purpose media (HPRG770, Thermo Fisher Scientific), and incubated for 48 hours. 0.5% DMSO was selected as vehicle control to balance the requisite need of DMSO in HepaRG cultures to maintain differentiation (for example, baseline metabolism, proportions of hepatocytes vs. cholangiocytes), while enabling further hepatic receptor pathway activation (for example, PXR and CAR) in response to chemical exposure. 48 hours after plating, the culture medium was replaced with HepaRG Serum-Free Incudtion Media. Cells were exposed to each test chemical in duplicate and maintained in CO2 incubators for another 48 hours. Chemical plates were thawed to room temperature and 200x concentrations of treatment groups were prepared. 8-point conentration-reponse curves were made with the highest exposure at 100 uM, followed by half-log dilutions, all in 0.5% DMSO. Each test plate contained variouse controls, induction positive controls (1mM phenobarbital), cytotoxicity positive controls ([…] aflatoxin B1), vehicle controls (0.5% DMSO), and total lysis controls (0.5% DMSO). Cell morphology images were taken using an Essen IncuCyte FLR automated microscope, with six 96-well plates imaged in about 24 minutes. Images were captured and exported and JPEG files. Spent culture media was transfered to black-well plates for the LDH assay, and remaining media was sorted at -80 C for later use. Cells were treated with RLT buffer and frozen until shipped for gene expression analysis. Total RNA was isolated from the cell suspension in 75 uL of Buffer RLT (Qiagen, Germantown, MD 20874) by Quintiles/Expression Analysis (Durham, NC) using a custom isolation procedure. Total RNA from each plate well was transferred to a preamplification plate. Fluidigm's 96.96 Dynamic ArrayTM (Fluidigm, Amsterdam, the Netherlands) technology was used for gene expression analyses by quantitative reverse transcription polymerase chain reaction (qRT-PCR, performed by Quintiles/Expression Analysis, Durham, NC)89. Standard TaqManTM Assays (Applied Biosystems/ThermoFisher Scientific, Foster City, CA) were used to assess the expression of 93 genes selected based on their selectivity and sensitivity to important hepatic receptors known to be modulated by environmental chemicals; importance in human hepatocyte functionality; and hepatotoxicity. […]
SMILES,outcome,AC50
CCCCCCCCc1ccc(O)cc1,inactive,
CC(=O)[O][Hg][c]1ccccc1,,15.8 µM (active)
CCC(C)(C)c1ccc(O)c(C(C)(C)CC)c1,inactive,
CCN1CCC2(CC1)COc1cc3c(cc12)N(C(=O)c1ccc(-c2ccc(-c4nnc(C)o4)cc2C)cc1)CC3,,76.1 µM (active)
CC(C)(c1ccccc1)c1ccc(O)c(C(C)(C)c2ccccc2)c1,inactive,
C=CC(=O)OCCCCCC(C)C,inactive,
O=C(O)C(F)(F)C(F)(F)C(F)(F)C(F)(F)C(F)(F)C(F)(F)C(F)(F)C(F)(F)C(F)(F)C(F)(F)F,inactive,
O=C1C2(Cl)C3(Cl)C4(Cl)C(Cl)(Cl)C5(Cl)C3(Cl)C1(Cl)C5(Cl)C24Cl (stereo unspecified),,88.8 µM (active)
O=C(O)C(Cl)(Cl)Cl,inactive,
Oc1cccc2cccnc12,inactive,
NC(=O)O,inactive,
C[C@@H]1C[C@@H]([C@H](O)CC2CC(=O)NC(=O)C2)C(=O)[C@@H](C)C1,inactive,
CCC(=O)C(CC(C)N(C)C)(c1ccccc1)c1ccccc1 (stereo unspecified),inactive,
ClCC(Cl)CCl,inactive,
CC(C)(C)CC(C)(C)c1ccc(O)cc1,inactive,
CN(C)N=O,inactive,

SMILES,outcome,AC50
O=C(O)C(F)(F)C(F)(F)C(F)(F)C(F)(F)C(F)(F)C(F)(F)F,inactive,
O=C(Nc1ccc2[nH]ccc2c1)c1cc2cc(F)ccc2n1Cc1cccc(F)c1,,29 µM (active)
Cn1sc(Cl)cc1=O,inactive,
CC12CC1(C)C(=O)N(c1cc(Cl)cc(Cl)c1)C2=O (stereo unspecified),inactive,
C[C@]12CCC(=O)C[C@@H]1CC[C@@H]1[C@@H]2CC[C@]2(C)[C@@H](O)CC[C@@H]12,inactive,
COc1cc(-c2ccc(N)c(OC)c2)ccc1N,inactive,
CC(C)(C)c1cc(O)ccc1O,inactive,
CCOP(=S)(OCC)Oc1nc(Cl)c(Cl)cc1Cl,inactive,
ClC1(Cl)C2(Cl)C3(Cl)C4(Cl)C(Cl)(Cl)C5(Cl)C3(Cl)C1(Cl)C5(Cl)C24Cl (stereo unspecified),inactive,
O=[N+]([O-])c1ccc(O)c([N+](=O)[O-])c1,inactive,
O=c1[nH]c(=O)[nH]c(=O)[nH]1,inactive,
CCOP(=S)(OCC)SCSP(=S)(OCC)OCC,inactive,
C=C(C)C(=O)[O][Sn]([CH2]CCC)([CH2]CCC)[CH2]CCC,inactive,
Cc1ccccc1N,inactive,
CC(C)(OO)c1ccccc1,inactive,
